# From publication PMC12280212
# Legend:
# Actin, cytoplasmic 1 = Actin, cytoplasmic 1 (UniProt P60709); experiment: cross-linking mass spectrometry
# Histone H2B type 1-N = Histone H2B type 1-N (UniProt Q99877); experiment: cross-linking mass spectrometry
# Alpha-enolase = Alpha-enolase (UniProt P06733); experiment: cross-linking mass spectrometry
# [1] = target: Heat shock cognate 71 kDa protein (UniProt P11142); experiment: cross-linking mass spectrometry
# [2] = target: Heterogeneous nuclear ribonucleoprotein U (UniProt Q00839); experiment: cross-linking mass spectrometry
# Chain of Heterogeneous nuclear ribonucleoprotein U (Q00839 whole entry): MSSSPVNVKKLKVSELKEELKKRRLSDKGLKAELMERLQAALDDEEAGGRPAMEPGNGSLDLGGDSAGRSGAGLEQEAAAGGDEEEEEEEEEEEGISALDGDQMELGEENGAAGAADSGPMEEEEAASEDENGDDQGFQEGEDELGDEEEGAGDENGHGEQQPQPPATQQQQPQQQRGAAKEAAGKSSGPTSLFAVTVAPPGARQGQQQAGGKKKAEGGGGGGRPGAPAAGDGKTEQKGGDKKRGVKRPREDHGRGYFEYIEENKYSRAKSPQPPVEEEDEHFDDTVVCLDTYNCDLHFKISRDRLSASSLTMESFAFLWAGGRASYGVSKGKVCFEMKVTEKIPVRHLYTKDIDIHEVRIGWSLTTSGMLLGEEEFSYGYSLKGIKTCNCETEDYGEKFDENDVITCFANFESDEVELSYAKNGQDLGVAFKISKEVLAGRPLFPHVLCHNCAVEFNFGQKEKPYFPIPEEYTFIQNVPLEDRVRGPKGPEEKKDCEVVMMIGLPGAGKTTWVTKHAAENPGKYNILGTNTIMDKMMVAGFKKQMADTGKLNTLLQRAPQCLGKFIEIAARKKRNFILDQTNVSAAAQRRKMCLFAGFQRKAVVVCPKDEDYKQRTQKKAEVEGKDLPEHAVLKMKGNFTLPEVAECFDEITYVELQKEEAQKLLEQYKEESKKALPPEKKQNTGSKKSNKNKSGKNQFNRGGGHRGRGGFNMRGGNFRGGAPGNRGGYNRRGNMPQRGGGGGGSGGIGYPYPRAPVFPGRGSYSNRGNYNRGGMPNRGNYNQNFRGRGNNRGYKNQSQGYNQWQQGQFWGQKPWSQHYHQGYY
# [3] = target: Protein disulfide-isomerase A6 (UniProt Q15084); experiment: cross-link between two proteins; cross-linking mass spectrometry
# Chain of Protein disulfide-isomerase A6 (Q15084 whole entry): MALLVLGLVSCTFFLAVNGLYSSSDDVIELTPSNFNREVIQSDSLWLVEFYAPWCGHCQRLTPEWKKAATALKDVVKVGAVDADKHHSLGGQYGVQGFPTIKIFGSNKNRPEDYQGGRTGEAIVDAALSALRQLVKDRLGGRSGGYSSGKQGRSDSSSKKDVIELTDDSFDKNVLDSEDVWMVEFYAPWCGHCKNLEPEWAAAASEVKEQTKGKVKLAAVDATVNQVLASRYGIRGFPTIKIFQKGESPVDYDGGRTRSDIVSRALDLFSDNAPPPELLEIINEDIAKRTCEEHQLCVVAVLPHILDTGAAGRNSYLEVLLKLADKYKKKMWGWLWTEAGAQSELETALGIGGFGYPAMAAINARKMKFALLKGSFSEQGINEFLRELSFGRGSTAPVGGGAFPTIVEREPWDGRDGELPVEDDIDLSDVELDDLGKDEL
# [4] = target: Voltage-gated monoatomic cation channel TMEM109 (UniProt Q9BVC6); experiment: as above
# Chain of Voltage-gated monoatomic cation channel TMEM109 (Q9BVC6 whole entry): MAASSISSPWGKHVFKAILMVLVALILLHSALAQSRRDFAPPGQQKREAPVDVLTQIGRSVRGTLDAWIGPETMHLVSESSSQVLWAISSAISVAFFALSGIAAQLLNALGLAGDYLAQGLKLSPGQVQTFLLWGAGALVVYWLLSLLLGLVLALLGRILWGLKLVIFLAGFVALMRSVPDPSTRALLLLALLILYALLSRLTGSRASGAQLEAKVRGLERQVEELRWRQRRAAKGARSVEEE
# CD44 antigen = CD44 antigen (UniProt P16070); experiment: cross-link between two proteins; affinity purification or IP with mass spectrometry; cross-linking mass spectrometry
# Chain of Glyceraldehyde-3-phosphate dehydrogenase, P04406 (P04406 whole entry): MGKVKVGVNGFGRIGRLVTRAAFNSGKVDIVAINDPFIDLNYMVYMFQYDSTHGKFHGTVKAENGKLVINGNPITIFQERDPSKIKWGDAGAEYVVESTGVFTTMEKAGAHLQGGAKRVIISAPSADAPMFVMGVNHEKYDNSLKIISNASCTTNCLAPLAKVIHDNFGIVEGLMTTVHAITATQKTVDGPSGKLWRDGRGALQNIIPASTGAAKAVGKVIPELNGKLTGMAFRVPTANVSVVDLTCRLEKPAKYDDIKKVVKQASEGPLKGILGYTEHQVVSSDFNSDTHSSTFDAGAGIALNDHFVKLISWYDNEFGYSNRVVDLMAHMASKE
# Chain of Alpha-enolase (P06733 whole entry): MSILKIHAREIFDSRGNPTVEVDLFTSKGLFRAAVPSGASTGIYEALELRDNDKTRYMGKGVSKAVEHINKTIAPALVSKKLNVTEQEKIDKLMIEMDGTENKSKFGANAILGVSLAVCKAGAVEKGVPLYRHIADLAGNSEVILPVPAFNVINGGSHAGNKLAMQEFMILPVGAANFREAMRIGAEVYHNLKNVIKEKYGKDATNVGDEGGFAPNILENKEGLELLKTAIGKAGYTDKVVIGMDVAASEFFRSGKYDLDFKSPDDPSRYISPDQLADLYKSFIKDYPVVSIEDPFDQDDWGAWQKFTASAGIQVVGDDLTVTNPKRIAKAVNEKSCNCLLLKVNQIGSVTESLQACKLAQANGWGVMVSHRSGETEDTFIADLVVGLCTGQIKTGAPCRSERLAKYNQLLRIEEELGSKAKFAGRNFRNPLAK
# Chain of Protein disulfide-isomerase, P07237 (P07237 whole entry): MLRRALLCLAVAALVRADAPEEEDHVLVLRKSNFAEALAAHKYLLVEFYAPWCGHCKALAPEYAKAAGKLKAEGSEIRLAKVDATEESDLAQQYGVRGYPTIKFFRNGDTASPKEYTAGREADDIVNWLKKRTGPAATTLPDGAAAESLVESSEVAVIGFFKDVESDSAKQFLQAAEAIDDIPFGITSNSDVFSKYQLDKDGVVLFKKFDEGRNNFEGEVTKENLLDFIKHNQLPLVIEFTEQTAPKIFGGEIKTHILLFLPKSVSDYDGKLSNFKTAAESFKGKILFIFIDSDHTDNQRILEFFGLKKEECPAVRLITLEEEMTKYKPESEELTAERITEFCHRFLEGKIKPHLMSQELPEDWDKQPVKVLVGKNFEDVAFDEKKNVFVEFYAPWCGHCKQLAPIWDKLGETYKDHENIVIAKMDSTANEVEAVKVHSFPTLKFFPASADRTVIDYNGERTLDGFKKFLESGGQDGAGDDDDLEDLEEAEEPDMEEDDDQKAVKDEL
substance,measurement,setting,value
"High mobility group protein B1, P09429",listed as a hit,"Actin, cytoplasmic 1",yes
same,listed as a hit,Histone H2B type 1-N,yes
"Glyceraldehyde-3-phosphate dehydrogenase, P04406",listed as a hit,Alpha-enolase,yes
"Tubulin beta chain, P07437",listed as a hit,[1],yes
"Heterogeneous nuclear ribonucleoprotein A1, P09651",listed as a hit,[2],yes
"Protein disulfide-isomerase, P07237",listed as a hit,[3],yes
"Transmembrane protein 43, Q9BTV4",listed as a hit,[4],yes
"Annexin A6, P08133",listed as a hit,CD44 antigen,yes
